Source: PubChem BioAssay (Broad Institute)
Tgondii IFNg = blocks Toxoplasma gondii growth in the presence of IFN-gamma | Toxoplasma gondii growth in IFN-gamma-treated host cells; active compounds read low | activity change, negative = inhibition, % (test concentration not listed) | actives 3.8% (n = 69,000); in the data active means activity change below about -70%, passing the limit was not always enough;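 further: host cells are HeLa cells infected with Toxoplasma gondii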
Hits are given with their value; . = inactive; ! = not confirmed by another sample. The full list was thinned out, with hits kept by preference.

SMILES	Tgondii IFNg
CN(C)C(=O)CN1CCCC2(CCN(S(=O)(=O)c3cn(C)cn3)C2)C1 (stereo not given)	.
c1ccc(-n2cccc2CN(Cc2cccnc2)Cc2ccc3c(c2)OCO3)nc1	.
Cc1cnc(N2CC[C@@H]3CN(c4ccc(C)nn4)CCO[C@H]3C2)nc1	.
Cc1oc(-c2ccc(NC(=O)Cc3ccc(F)cc3)cc2)nc1Cn1cccn1	.
COc1ccc(CNC(=O)Cn2ncc3c(N4CCN(c5ccccc5)CC4)ncnc32)cc1	-102
Cc1ncnc2c1CCN(C1CCOCC1)CC2	.
C[C@H]1C[C@H]2CN(C(=O)c3ccc4c(c3)OCO4)C[C@H]2O1	.
COc1ccc2c(c1)C(NC(=O)c1cc(=O)n(C)c(=O)n1C)CC(C)(C)O2 (stereo not given)	.
CCCCCOC(=O)Nc1nc(=O)n([C@@H]2O[C@H](C)[C@@H](O)[C@H]2O)cc1F	.
O=C(NC1CCN(c2cnccn2)CC1)c1ccccc1C1CCNC1 (stereo not given)	.
O=C1CCC(C(=O)Nc2cccc(-c3nc4ccccc4s3)c2)=NN1	.
CCOc1ccc(NC(=O)N2CCC3(CC2)c2cccn2-c2ccc(C)cc2N3CC)cc1	.
Cc1ccc2c(c1)C(=O)CC1(CCN(CC(=O)Nc3nc4c(s3)CCCC4)CC1)O2	.
CCOc1ccc(-c2nc(CN3CCN(C(=O)NC4CCCCC4)CC3)c(C)o2)cc1	.
O=C(NCc1ccc(F)cc1F)c1cc(-c2cnc(N3CCCC3)nc2)cn1CC1CC1	-103.2
CC(=O)[C@]1(O)Cc2c(O)c3c(c(O)c2[C@@H](O[C@H]2C[C@H](N)[C@H](O)[C@H](C)O2)C1)C(=O)c1ccccc1C3=O	.
Cc1noc(C)c1C(=O)Nc1ccc(Sc2ccccc2)nc1Sc1ccccc1	-89
O=C1CN(CC2(O)CCCN(CCc3ccccc3)C2=O)CCN1c1ccccc1 (stereo not given)	.
CN1CCCc2sc(C(=O)NCC3CCCO3)nc21 (stereo not given)	.
COc1ccc(-c2nc(N3CCc4ccccc4C3)c3ccccc3n2)cc1	.
CCc1cccc(C)c1NC(=O)C1=C(C)C(=O)OC12CCN(CC)CC2	.
CC(C)/C=C/C(=O)N1CCC(CO)(Cc2ccccc2C(F)(F)F)CC1	.
O=C(NC(=O)c1csc(-c2ccc(C(F)(F)F)cc2Cl)n1)Nc1ccc(F)cc1	-98
COc1cccc(OC)c1C(=O)N1CCN(S(=O)(=O)c2cc3c4c(c2)CCN4C(=O)CC3)CC1	.
COc1ccccc1-n1c(=O)n(Cc2nc(-c3ccccc3)oc2C)c(=O)c2cccnc21	.
SMILES	Tgondii IFNg
COc1ccccc1CNc1nc(-c2nnc(-c3cccc(Cl)c3)o2)nc2ccccc12	.
NC1CC(=O)N(Cc2cccc3ccccc23)C1 (stereo not given)	.
C[N+](C)(C)CCOP(=O)(O)OC[C@H](O)CO	.
C[C@@H]1CN([C@H](C)CO)C(=O)CCCn2nncc2CO[C@@H]1CN(C)Cc1cccc2c1OCCCO2	.
O=C(NC1CCNCC1)c1[nH]ncc1NC(=O)c1c(Cl)cccc1Cl	-72
Cc1ccc2c(c1)c1c3n2CCN=C3CCC1	.
COc1ccc(Oc2cccc(Oc3ccc(OC)cc3)c2C#N)cc1	.
Oc1ccc(CN2CCOc3c(O)cc(-c4cccc(Cl)c4)cc3C2)cc1	.
CN(C)C(=O)c1ccc2nnc3ncn(Cc4ccccc4)c3c2c1	.
N#Cc1cnc(Sc2nnc(-c3ccc(Cl)cc3)n2Cc2ccccc2)nc1N	.
Cc1ccc(C(=O)NCCc2sc(-c3ccc(F)cc3)nc2C)cc1C	.
CCCN(CCC)c1nc(-c2ccc(Cl)cc2)nc2ccccc12	.
COc1ccc(-n2c(-c3ccccc3)cnc2SCC(=O)Nc2cc(C)cc(C)c2)cc1	-98
CC(C)(C)CC(C)(C)NC(=O)C(Sc1ccccc1N)c1ccccc1 (stereo not given)	-88
O=C(NCc1ccc(F)cc1F)c1cc(-c2cnc(-c3cccnc3)nc2)cn1CC1CC1	.
Cc1nn(-c2ccccc2)c(Cl)c1C(=O)Oc1ccc(OCc2ccccc2)cc1	-97
O=C(O)CC1CC(c2ccccc2)=NO1 (stereo not given)	.
Cn1nccc1-c1cc(C(=O)Nc2nc(-c3ccccn3)cs2)c2ccccc2n1	-101
C/C=C/CC(=O)NC1CCN(Cc2cccc(O)c2)CC1	.
CCc1ccc(-c2cc3c(=O)n(Cc4nc(-c5cccc(Cl)c5)oc4C)ccn3n2)cc1	.
COc1ccc(N2CCN(Cc3ccnc(-c4ccncc4)n3)CC2)cc1	.
CCc1ccccc1NC(=O)N1CCc2nc(N3CCCC3)nc(C)c2CC1	.
COc1cccc(CNC(=O)c2nc3c(o2)CN(C(=O)c2cccc(F)c2)C3)c1	.
COc1ccc(-n2c(Cn3cccn3)n[nH]c2=O)cc1	.
CSc1ccc2c(c1)C(N1CCN(C)CC1)Cc1ccccc1S2 (stereo not given)	-77
SMILES	Tgondii IFNg
COCCN1C(=O)CCc2cc(NC(=O)c3cccc(OC)c3)ccc21	.
O=C1C(c2ccccc2)c2ccccc2N1Nc1ccc(Br)cc1 (stereo not given)	.
Cc1nn(C(=O)c2ccccc2)c2c1C(=O)CC(C)(C)C2	.
COc1ccc(-c2[nH]ncc2CNC(=O)C2(C)CC(c3ccccc3F)=NO2)cc1 (stereo not given)	.
CC(C)c1ccc2[nH]c(=O)c(CNc3ccc4[nH]ncc4c3)cc2c1	-82
O=C(N1CCc2c(nc[nH]c2=O)C1)C1(c2ccccc2)CC1	.
CCOC(=O)N1CCC2(CC1)OC(=O)C(C)=C2C(=O)Nc1cccc(OC)c1	.
COCCN1CCN(C(=O)c2ccno2)Cc2ccc(C)nc21	.
CCn1ncnc1CN1C[C@H](N)C[C@H]1C(=O)NC(C)C	.
O=C(CCCN1CCN(c2ccccn2)CC1)c1ccc(F)cc1	.
N#Cc1cnc(SCc2cc(=O)[nH]c3ccccc23)nc1N	-101
COCCC1CN(Cc2cc3ccc(C)cc3[nH]c2=O)CCO1 (stereo not given)	.
Cc1noc(C)c1NC(=O)Nc1ccc2c(c1)C(=O)N([C@@H](C)CO)C[C@H](C)[C@@H](CN(C)S(=O)(=O)c1cccs1)OCCCC[C@@H](C)O2	.
Cc1oc(-c2ccccc2)nc1Cn1nnc(-c2nc(-c3ccc(F)c(Cl)c3)no2)c1C	.
O=c1[nH]c(NC2CCN(Cc3nnnn3Cc3ccccc3)CC2)nc2c1CCCC2	.
COc1ccc(CCN(C)CCCOc2ccc(S(=O)(=O)c3c(C(C)C)c4ccccc4n3C)cc2)cc1OC	-73
COc1ccc(OC)c(CNc2nc(-c3nnc(-c4cccc(Cl)c4)o3)nc3ccccc23)c1	-102.8
NS(=O)(=O)c1ccc(NC(=O)C2COc3ccccc3C2)cc1 (stereo not given)	.
COC(=O)c1ccc(NC(=O)C(=O)NCCc2csc(-c3ccc(Cl)cc3)n2)cc1	.
CN1CCCC(CC2c3ccccc3Sc3ccccc32)C1 (stereo not given)	.
CCOC(=O)[C@@]12CCCN(Cc3ccccn3)C[C@@H]1CN(C(C)C)C2	.
CCS(=O)(=O)N1CCC2(CC1)OC(=O)C(C)=C2C(=O)Nc1ccccc1Cl	.
Cc1ccc(-c2nnc(-c3nc(NCCCN4CCCC4=O)c4ccccc4n3)o2)cc1	.
COCCSc1nnc(NC(=O)c2ccco2)s1	.
